Assay results published in PubChem BioAssay (NCATS).
Records with an inconclusive call do not appear. Values without a mark were called inactive. Calls follow the shape of the dose curve; as a rule, active = well fitted activation curve with a large enough effect; inconclusive = small, poorly fitted or top-dose-only effect; inactive = flat fitted curve, though single readings scatter.

Assay: Validation screen for small molecules that induce DNA re-replication in SW480 colon adenocarcinoma cells (AID 504364); also: 0% is about no effect
Details: DNA re-replication phenotype (high-content imaging); series mostly up to 46.1 µM; activity (re-replication induction): at the top concentration
In short: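 Image-based DNA content read-out: Hoechst stain 40 min, total nuclear fluorescence intensity (ex 405 nm, em 500-530 nm) after 48 h compound exposure of 250 SW480 cells/well at 37 C, 5% CO2, versus DMSO vehicle.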

Row | SMILES | activity (re-replication induction)
1 | N[C@@H](CCCC(=O)O)C(=O)O | 1.77%
2 | CSC(N)=NCCC[C@H](N)C(=O)O | -5.33%
3 | NCCCCN=C(N)N | -1.25%
4 | C#CCn1c(=O)c2c(ncn2C)n(C)c1=O | 0.831%
5 | O=C(O)Cc1c[nH]c2ccc(O)cc12 | 0.925%
6 | COc1cc(N)c(Cl)cc1C(=O)OCCN1CCCCC1 | -7.69%
7 | c1ccc(C2CN3CCSC3=N2)cc1 (stereo not drawn) | -5.82%
8 | NCCS(=O)O | -11%
9 | Oc1ccc(Cn2cc[nH]c2=S)cc1 | 0.0725%
10 | COc1ccc(-c2ccc(N)[n+](CCCC(=O)O)n2)cc1 | -9.95%
11 | CC(C)Cn1c(=O)n(C)c(=O)c2[nH]cnc21 | -0.519%
12 | Cn1cc(C(F)(F)F)nc1-c1ccc(OCC(O)CNCCOc2ccc(O)c(C(N)=O)c2)cc1 (stereo not drawn) | -2.98%
13 | Cn1c(=O)c2c(nc(/C=C/c3cccc(Cl)c3)n2C)n(C)c1=O | 18.6%
14 | Cn1cc(C(=O)OCC2CCN(CCNS(C)(=O)=O)CC2)c2ccccc21 | 0.645%
15 | NC/C=C\C(=O)O | -1.52%
16 | Nc1ccc(-c2nc3ccc(-c4nc5ccc(N)cc5[nH]4)cc3[nH]2)cc1 | -10.5%
17 | NC(=O)c1cc[n+](CC2=C(C(=O)O)N3C(=O)[C@@H](NC(=O)[C@@H](c4ccccc4)S(=O)(=O)[O-])[C@H]3SC2)cc1 | -2.93%
18 | N[C@@H](Cc1c[nH]c2ccccc12)C(=O)O | 0.325%
19 | CN[C@H](CC(=O)O)C(=O)O | -5.41%
20 | CCCCCCCCCC[Si](C)(C)CCC(=O)NC(Cc1ccc(C)cc1)c1ccccc1 (stereo not drawn) | 11.9%
21 | Cc1cccc(C)c1OCC(N)C(C)C (stereo not drawn) | 2.04%
22 | Cn1ccnc1 | -10.9%
23 | CCCn1c(=O)c2[nH]c(-c3ccc(S(=O)(=O)O)cc3)nc2n(CCC)c1=O | -18.1%
